hNpr1 antagonist – antagonists of human natriuretic peptide receptor Npr1. AID 1347048. hit rate 1.6% among 76,000. HEK293 hNpr1 GloSensor cGMP, ANP-stimulated luminescence. Potency, µM (series often up to 46.3 µM), hits mostly inhibitors; calls by dose curve; note: nearly all actives have a fitted effect of over 60% in size
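HEK293 cells stably expressing human Npr1 and cGMP GloSensor pGS-40F, loaded 2 h with 2% GloSensor reagent, given compound 30 min at room temperature. Luminescence read before and 20 min after 0.1 nM hNppA.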
HEK293 tox – cytotoxic compounds in HEK 293 cells | hit rate 6.6% among 94,000 | Potency, µM (titrated, usually from 115 µM), usual class: inhibitors | HEK 293 viability, ATP luminescence (CellTiter-Glo), 48-72 h; note: nearly all actives have a fitted effect of over 60% in size
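250 HEK 293 cells/well; compound by pintool; incubated 48 or 72 hr at 37 degree Celsius; CellTiter-Glo added, 10 min RT, luminescence imaged.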
NIH3T3 tox – cytotoxic compounds in NIH 3T3 cells. NIH 3T3 viability, CellTiter-Glo ATP luminescence, 48-72 h. Potency, µM (titrated, usually from 96.7 µM), usual class: inhibitors. hit rate 4.3% among 94,000. AID 1345082; note: nearly all actives have a fitted effect of over 55% in size
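Viability of NIH 3T3 cells after 48 or 72 hr compound treatment at 37 °C was assessed by CellTiter-Glo, with luminescence imaged following a 10 min room-temperature step.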
SNCA expr inhib – SNCA gene expression inhibition; HEK-293 SNCA-luciferase knock-in, luminescence, 24 h; Potency, µM (highest dose often 57.2 µM), most hits filed as inhibitors; hit rate 0.17% among 140,000; AID 1671194; note: nearly all actives have a fitted effect of over 45% in size
Luciferase inh – blocks purified firefly luciferase enzyme activity | P08659 | purified P. pyralis luciferase, luminescence, biochemical | Potency, µM (titrated, usually from 115 µM), usual class: inhibitors | hit rate 2.5% among 76,000 | AID 1347043; note: nearly all actives have a fitted effect of over 65% in size
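Purified P. pyralis luciferase (10nM final) in 50mM Tris acetate pH 7.5, 10mM Mg acetate, 0.01% Tween-20, 0.05% BSA with 10uM D-luciferin and 10uM ATP. Compounds titrated qHTS. Luminescence imaged on CCD.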
SNCA viab count – cell viability loss counter-screen | HEK-293-SNCA-luc viability, GF-AFC fluorescence, 24 h | Potency, µM (titrated, usually from 57.1 µM), actives largely listed as cytotoxic | hit rate 0.12% among 150,000 | AID 1671193; note: nearly all actives have a fitted effect of over 30% in size
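HEK-293-SNCA-luc cells (1500/well) plated 24 h, then exposed 24 h to a dilution series; GF-AFC added 30 min at 37C, fluorescence 405/540 nm; normalised to medium-only and DMSO wells, Hill fit.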
Of the large screens only hits and unclear results are named; the others gave an inactive call. Hits are enriched below; roughly 7.2% of the tested compounds scored in any of these assays. Unless noted, calls come from the whole dose curve; as a rule, active = well fitted curve in the direction sought with a large enough effect; inconclusive = small, poorly fitted or top-dose-only effect, or another doubt; inactive = no such curve, though single readings can be large; an effect the other way counts as inactive or inconclusive.

CC(C)C1=NOC2(CCN(S(C)(=O)=O)CC2)C1	none (no result: hNpr1 antagonist, Luciferase inh)
COc1ccc(-c2nc(-c3ccccc3)nc3c2CN(C(=O)C2CC2)CC3)cc1	HEK293 tox inconclusive, NIH3T3 tox inconclusive
O=C(c1cccc(OC(F)(F)F)c1)N1CCN(c2cc(-c3ccc(F)cc3)[nH]n2)CC1	hNpr1 antagonist inconclusive, HEK293 tox inconclusive, NIH3T3 tox 35µM
O=C1NCc2ccccc2CC12CCCCN2CCCc1ccccc1 (configuration not stated)	none (no result: hNpr1 antagonist, Luciferase inh)
COC(=O)[C@@H]1Cc2c([nH]c3ccccc23)[C@H]2C[C@@H](NCc3cccs3)C[C@@H](c3ccccc3F)N21	HEK293 tox 39.8µM, NIH3T3 tox inconclusive
CN1Cc2nc(-c3cnn(Cc4ccccc4)c3)ccc2OCC1=O	HEK293 tox inconclusive, NIH3T3 tox inconclusive
O=C(NC1CC1)c1nc2sccn2c1-c1ccccc1	none (no result: hNpr1 antagonist, Luciferase inh)
NC(=O)Cc1c[nH]c2ncc(-c3ccc(F)cc3)cc12	NIH3T3 tox inconclusive, Luciferase inh inconclusive
COc1ccc(-c2cc(-c3ccc4cn[nH]c4c3)cn3cncc23)cc1	HEK293 tox 71µM, NIH3T3 tox 79µM, Luciferase inh inconclusive
O=C(NC1CCN(Cc2cccc(-c3ccc(F)cc3F)c2)CC1)c1ccncc1	HEK293 tox 32µM, NIH3T3 tox inconclusive (no result: hNpr1 antagonist, SNCA expr inhib, Luciferase inh, SNCA viab count)
COc1ccc(Nc2cnc3ccc(-c4ccccc4)nn23)cn1	HEK293 tox 45µM, NIH3T3 tox 40µM, Luciferase inh inconclusive
CNC(=O)CCn1ncc2cc(OCc3ccccc3-c3ccc(OC)cc3C)ccc21	HEK293 tox 100µM, NIH3T3 tox inconclusive, Luciferase inh inconclusive
COC(=O)[C@@H]1Cc2c([nH]c3ccccc23)[C@H]2C[C@@H](NCc3ccccc3)C[C@@H](c3ccccc3F)N21	HEK293 tox 25.1µM, NIH3T3 tox 25.1µM, SNCA expr inhib inconclusive
Cc1noc(C)c1-c1cnc2[nH]cc(CC(=O)NCc3cccnc3)c2c1	HEK293 tox inconclusive, NIH3T3 tox 32µM
COc1ccc(-c2nn(-c3ccccc3)cc2CN2CCN3CCCC3C2)c(F)c1 (configuration not stated)	HEK293 tox inconclusive, NIH3T3 tox inconclusive
O=C(C1CCCN1C(=O)c1cccc(Cl)c1)N1CCCC(c2nc3ncccc3[nH]2)C1 (configuration not stated)	none (no result: hNpr1 antagonist, Luciferase inh)
O=C(NCc1ccc(Cl)cc1)c1ccc2nnc(-c3cccc(C(F)(F)F)c3)n2c1	HEK293 tox 14µM, NIH3T3 tox inconclusive, SNCA expr inhib inconclusive (no result: hNpr1 antagonist, Luciferase inh)
CN(Cc1ccc(-c2ccccc2)cc1)C(=O)Cc1cccc(Cl)c1	hNpr1 antagonist inconclusive, HEK293 tox 63µM, NIH3T3 tox inconclusive, Luciferase inh inconclusive
COc1ccc(Cl)cc1-c1ccc2c(c1)C(=O)N1CCN(C(=O)c3ccc(N(C)C)cc3)C[C@@H]1C(=O)N2	HEK293 tox inconclusive, NIH3T3 tox inconclusive, SNCA expr inhib inconclusive, SNCA viab count inconclusive
O=C(OCc1ccccc1)N1CCOCC12CCN(Cc1c[nH]c3ccccc13)CC2	HEK293 tox 56µM, NIH3T3 tox 35µM
COc1ccc(C(=O)N2CCCC(CO)CCNC(=O)CC2)cc1 (configuration not stated)	SNCA expr inhib inconclusive
CCOC(=O)c1ccc(N2CCN(CCC3c4cccnc4C(=O)N3c3c(C)cccc3C)CC2)cc1 (configuration not stated)	HEK293 tox 35µM, NIH3T3 tox inconclusive (no result: hNpr1 antagonist, Luciferase inh)
Cc1cccc(CN(C)CC2CCCN(CCc3cccc(C(F)(F)F)c3)C2)n1 (configuration not stated)	HEK293 tox inconclusive, NIH3T3 tox inconclusive
CN(c1ccccc1)c1ccc2nnc(-c3ccc(F)cn3)n2n1	HEK293 tox inconclusive, NIH3T3 tox inconclusive
O=C(OCc1ccccc1)N1CCOCC12CCN(Cc1ncccn1)CC2	NIH3T3 tox inconclusive
COCCNC(=O)[C@H]1C[C@H](Oc2ccccc2)CN1Cc1ccc2[nH]ccc2c1	HEK293 tox 10µM, NIH3T3 tox inconclusive
COc1ncc(-c2cc(C(=O)NCc3c(C)cc(C)[nH]c3=O)c3c(c2)N(C(C)C)CCO3)cn1	HEK293 tox inconclusive
O=C(c1ccn[nH]1)N1C[C@@H](COCC2CC2)[C@H](c2ccccn2)C1	none
O=C1CC(c2ccccc2)N(Cc2ccc(C(F)(F)F)cc2)CCCCCN1 (configuration not stated)	hNpr1 antagonist inconclusive, HEK293 tox inconclusive, NIH3T3 tox inconclusive

Assay outcomes (PubChem)
